Assay outcomes from PubChem.
Sampled rows, rich in hits. Any-hit rate of the full collection: about 11%.
AmpC no deterg = qHTS Inhibitors of AmpC Beta-Lactamase (assay without detergent) | 0.52% of 330,000 active | Potency, µM (titrated, usually from 57.1 µM), for inactives: top-dose activity change, negative = inhibition, hits mostly inhibitors | AmpC nitrocefin hydrolysis, absorbance 480 nm, 0.0001% Triton | P00811;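 also: plate controls were no compound for no effect and no enzyme for full effect; nearly all actives have a fitted effect of over 20% in size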
Target sequence (P00811 whole entry, looked up): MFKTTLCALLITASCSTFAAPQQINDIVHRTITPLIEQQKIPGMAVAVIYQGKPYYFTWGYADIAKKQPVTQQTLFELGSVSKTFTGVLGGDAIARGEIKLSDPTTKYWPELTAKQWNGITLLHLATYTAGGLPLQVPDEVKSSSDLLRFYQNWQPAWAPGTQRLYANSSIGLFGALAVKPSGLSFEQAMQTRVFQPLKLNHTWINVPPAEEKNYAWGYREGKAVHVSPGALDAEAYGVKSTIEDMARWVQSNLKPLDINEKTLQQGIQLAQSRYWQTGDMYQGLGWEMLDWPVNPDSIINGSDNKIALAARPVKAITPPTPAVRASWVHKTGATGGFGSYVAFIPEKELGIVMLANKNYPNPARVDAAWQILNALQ
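AmpC (5.3 nM in the dispensed reagent) in 20 mM phosphate pH 7.0 with 0.01% (detergent screen) or 0.0001% Triton X-100 was preincubated with compounds for 15 min at room temperature. Nitrocefin was then added from an 800 uM solution, and hydrolysis was followed at 480 nm.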
AMA1 RON2 block = qHTS for Inhibitors of AMA1-RON; Towards Development of Antimalarial Drug Lead: Primary Screen; AID 720542, 2013; 0.2% of 360,000 active; Potency, µM (titrated, usually from 58.2 µM), for inactives: top-dose activity change, negative = inhibition, usual class: inhibitors; Plasmodium falciparum AMA1 (3D7) - RON2 peptide interaction; AlphaScreen AMA1-biotinylated RON2 peptide binding;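 also: 0% = vehicle wells and -100% = peptide control; nearly all actives have a fitted effect of over 45% in size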
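AMA1 (3D7) with his tag at 25 nM final met compounds first, then biotinylated RON2 peptide at 25 nM; detection used donor plus acceptor beads, 10 µg/mL apiece, read by AlphaScreen after 30 min at room temperature.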
Pf growth 96h = Primary qHTS for delayed death inhibitors of the malarial parasite plastid, 96 hour incubation | P. falciparum luciferase reporter growth, 96 h | Potency, µM (top dose mostly 28.7 µM), for inactives: at the highest dose activity change, negative = inhibition, hits mostly inhibitors | 6.9% of 320,000 active | AID 504834, 2011
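Luminescence readout: decreased luciferase signal marks inhibited growth of reporter-expressing P. falciparum in infected red cells (2% hematocrit, 0.05% parasitemia final), exposed to compound two generations (96 h, 37 C, 5% CO2).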
AmpC inh detg = qHTS Inhibitors of AmpC Beta-Lactamase (assay with detergent); AmpC hydrolysis of nitrocefin, absorbance 480 nm, 0.01% Triton; Potency, µM (titrated, usually from 114 µM), for inactives: at the top dose activity change, negative = inhibition, most hits filed as inhibitors; 0.041% of 370,000 active;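 also: 0% = no-compound wells and -100% = no-enzyme wells; nearly all actives have a fitted effect of over 25% in size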
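20 mM phosphate pH 7.0 + 0.01% (detergent screen) or 0.0001% Triton X-100; 5.3 nM AmpC reagent; cpd preinc 15 min RT; nitrocefin (800 uM stock) to start; A480 q20 s × 4 min; Activity was normalised to no-enzyme and no-compound control wells.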
Pf growth 48h = Primary qHTS for delayed death inhibitors of the malarial parasite plastid, 48 hour incubation; AID 504832, 2011; 5.9% of 310,000 active; Potency, µM (series often up to 28.7 µM), without a hit: at the highest dose activity change, negative = inhibition, most hits filed as inhibitors; P. falciparum luciferase growth in erythrocytes, 48 h
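Luminescence readout; reporter = integrated firefly luciferase in P. falciparum. RBC culture at 2% hematocrit, 0.1% parasitemia final, 37 C/5% CO2; decreased signal taken as growth inhibition.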
HCV inh = qHTS Assay for Inhibitors of Hepatitis C Virus (HCV); AID 651820, 2012; 3.4% of 340,000 active; Potency, µM (highest dose often 41.8 µM), for the others: at the highest dose activity change, negative = inhibition, actives largely listed as inhibitors; Huh7.5.1 HCVcc-Cre infection, luciferase reporter, 44 h
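Cells seeded at 1,000/well and cultured 4 h, then compounds added followed by HCVcc-Cre virus (~0.5 moi). After 44 h further culture, luciferase substrate was added, plates held 15 min at room temperature, and luminescence read for 15 sec.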
* marks the source's active call; other numbers are inactive results; ? = inconclusive; · = no result shown; [ ] = another dose, or the depositor's remark. Calls follow the shape of the dose curve; as a rule, active = well fitted curve in the direction sought with a large enough effect; inconclusive = small, poorly fitted or top-dose-only effect, or another doubt; inactive = no such curve, though single readings can be large; an effect the other way counts as inactive or inconclusive. Unless noted, % is scaled to controls: 0 for no effect and ±100 for the full control effect; potency is read from the fitted curve at half-maximal effect.

SMILES	AmpC no deterg	AMA1 RON2 block	Pf growth 96h	AmpC inh detg	Pf growth 48h	HCV inh
O=C(Cn1cc(C(=O)c2ccco2)c2ccccc21)NC1CCCCC1	-16.7%	6.4%	2.0%	5.4%	22.8%	-18.6%
Cc1ccc(S(=O)(=O)Nc2ccccc2)cc1[N+](=O)[O-]	·	-5.1%	·	·	·	18.2%
COc1cc2ncc(C(=O)c3ccccc3)c(N3CCN(Cc4ccccc4)CC3)c2cc1OC	122.3%	-26.5%	?	-2.9%	4.65µM*	-22.0%
CC1CCCCC12NC(=O)N(CC(=O)N1CCN(Cc3ccc(C#N)cc3)CC1)C2=O (stereo not drawn)	-1.9%	8.3%	-29.0%	4.9%	-1.9%	10µM*
COCc1nnc(NC(=O)c2ccc(S(=O)(=O)N(C)c3ccccc3)cc2)o1	39.8µM*	50.1%	-33.4%	?	?	17.2%
COc1ccc(-n2c(SCC(=O)NC3CCCCC3)nc3c([nH]c4ccccc43)c2=O)cc1	·	·	·	-4.1%	·	·
COc1ccc(COC(=O)c2ccc(Cl)c(S(=O)(=O)N3CC(C)OC(C)C3)c2)cc1 (stereo not drawn)	?	5.4%	6.57µM*	-11.1%	4.65µM*	14.1µM*
CCCCN(CC)CCCNC(=O)c1ccc2c(c1)NC(=O)CN2C	·	·	·	-3.1%	·	·
CCc1ccc(CNC(=O)c2ccc3c(c2)nc2n3CCCCC2)cc1	·	·	·	-5.2%	·	·
Cc1ccc(NC(=O)CSc2ncnc3c2sc2ccccc23)cc1C	·	·	·	-4.6%	·	·
CCOc1ccc(Cn2nnc(C(=O)NCc3ccc(OC)cc3)c2N)cc1	-1.4%	-5.1%	0.928µM*	-2.5%	10.3%	3.5%
COC(=O)c1[nH]c2ccc(Cl)cc2c1NC(=O)CN1CCC(C(N)=O)CC1	-2.5%	10.4%	?	-9.0%	11.7µM*	-13.9%
CCCCSCCCNC(=O)c1cc(-c2cccnc2)nc2ccc(S(=O)(=O)N3CCC(C)CC3)cc12	·	·	·	6.7%	·	·
COc1ccc(CNC(=O)c2ccc(-c3ccccc3)cc2)cc1	-8.1%	-4.3%	51.8%	2.1%	11.5%	-22.7%
COc1ccccc1N1CCN(C(=O)c2noc(C(C)C)c2[N+](=O)[O-])CC1	48.1%	14.6%	13.1µM*	-9.8%	0.0%	24.7%
COc1ccc(/C=c2\sc3nc(=O)c(C)nn3c2=O)c(OC)c1	-27.8%	3.1%	0.0%	4.2%	11.0%	9.7%
C=Cc1ccc(Cn2c(=O)cc(C)c3c(C)nn(C)c32)cc1	·	·	·	15.0%	·	·
CCN(CC)S(=O)(=O)c1ccc(-c2nnc(SCC(C)=O)o2)cc1	30.7%	3.5%	?	-12.9%	·	6.3%
CCOC(=O)N1CC=C2C(C#N)=C(N)C(C#N)(C#N)[C@H](c3cccs3)C2C1 (stereo partly drawn)	-18.4%	6.0%	?	-14.3%	?	-12.7%
CC(CCc1ccccc1)NC(C)C(O)c1ccc(O)cc1 (stereo not drawn)	-44.8%	14.8%	1.9µM*	?	?	?
N#CCC(=O)N/N=C/c1c(-c2ccccc2)n(-c2ccccc2)c2ccccc12	-38.8%	10.3%	?	-0.4%	9.28µM*	14.1µM*
CC1CCCCN1C(=O)C(=O)c1cn(CC(=O)N2CCCCCC2)c2ccccc12 (stereo not drawn)	58.9%	-0.9%	13.1µM*	-0.9%	?	-2.8%
